Compounds without any hit were thinned out: in the full panel of roughly 83,000, 20% have a hit.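 Percent growth is the endpoint: 0 to 100 indicates growth inhibition (40 means 60% inhibition), 0 means no net growth, and negative values indicate cell death.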 A number with no mark means an inactive call. Activity calls are given as the source filed them. Rule for the calls: active = growth percent below 10; inactive = the rest.
Experiments:
Experiment in all cases: NCI-60 one-dose screen, 48 h (100 = growth as untreated, 0 = no growth, -100 = all killed)
[1] = system: EKVX NSCLC; conditions: 10 µM unless noted
[2] = system: SN12C renal; conditions: 10 µM unless noted
[3] = system: UO-31 renal; conditions: 10 µM unless noted
[4] = system: TK-10 renal; conditions: 10 µM unless noted
[5] = system: ACHN renal; conditions: 10 µM unless noted
[6] = system: CAKI-1 renal; conditions: 10 µM
[7] = system: CCRF-CEM leukemia; conditions: 10 µM unless noted
[8] = system: MOLT-4 leukemia; conditions: 10 µM unless noted
[9] = system: SR leukemia; conditions: 10 µM unless noted
[10] = system: RPMI-8226 leukemia; conditions: 10 µM unless noted
[11] = system: OVCAR-8 ovarian; conditions: 10 µM unless noted
[12] = system: OVCAR-5 ovarian; conditions: 10 µM unless noted
[13] = system: OVCAR-4 ovarian; conditions: 10 µM unless noted
[14] = system: SK-OV-3 ovarian; conditions: 10 µM unless noted
[15] = system: IGROV1 ovarian; conditions: 10 µM unless noted
[16] = system: HS 578T breast; conditions: 10 µM unless noted
[17] = system: NCI/ADR-RES ovarian; conditions: 10 µM unless noted
[18] = system: A498 renal; conditions: 10 µM unless noted

Structure (SMILES)	growth [1]	growth [2]	growth [3]	growth [4]	growth [5]	growth [6]	growth [7]	growth [8]	growth [9]	growth [10]	growth [11]	growth [12]	growth [13]	growth [14]	growth [15]	growth [16]	growth [17]	growth [18]
CCc1ccc(NC(=O)N[C@@H](Cc2cccc(F)c2)C(=O)N[C@@H]2C(=O)N3CCC[C@H]3C(=O)N3CCCC[C@H]3C(=O)N[C@@H](CO)C(=O)N3C[C@H](C)C[C@H]3C(=O)O[C@H]2C)c(F)c1	34%	20.3%	29.4%	61.1%	32.2%	17.5%	37.7%	39.3%	31.4%	20.3%	20.9%	36.4%	24.6%	21.8%	39.5%	35.5%	60.6%	–
COc1ccc(-c2nc3cc(Cl)c(Cl)cc3n2CC(=O)N=Nc2c(O)[nH]c3ccccc23)cc1	72.4%	38.4%	76.9%	95.7%	50.8%	56.5%	39.9%	47.4%	66.4%	62.5%	78.4%	63%	75.1%	100%	52.9%	53.4%	44.3%	–
Cc1ccc(-c2cc3nc(C(Cl)Cl)nc(-c4ccccc4)n3n2)cc1	99.6%	107%	91.8%	108%	47.5%	72.7%	101%	97%	85.3%	–	92.9%	103%	103%	97.9%	94.3%	109%	79.5%	–
CN1CCN(Cc2ccc(NC(=O)c3cncc(C#Cc4cnc5ccc(NC6CCOCC6)nn45)c3)cc2C(F)(F)F)CC1	-4.66% (active)	1.01% (active)	-43.7% (active)	-11.7% (active)	-95.5% (active)	-46.9% (active)	3.15% (active)	5.18% (active)	-37.8% (active)	-34.1% (active)	-52.4% (active)	0.169% (active)	-29.1% (active)	-22.9% (active)	-21% (active)	-26% (active)	7.41% (active)	–
CS(=O)(=O)c1ccc2c(c1)c1c(n2S(=O)(=O)c2ccc(Cl)cc2)CCCC1	48%	33.1%	–	65.7%	46.9%	29.3%	27.3%	24.4%	12.3%	19.1%	31.9%	40.2%	64.7%	29.7%	48%	0.523% (active)	21%	-11.2% (active)
COc1cc(-c2nc(SCc3ccc(C)cc3)[nH]c(=O)c2C#N)ccc1OCc1ccccc1	107%	116%	91.8%	101%	105%	95.2%	116%	129%	125%	105%	101%	105%	98.1%	108%	–	107%	103%	–
C/C(=N\NC(=O)CSc1nc2sc3c(c2c(=O)n1-c1ccccc1)CCC(C)C3)c1ccc(Cl)cc1 (stereo not drawn)	31.5%	29.2%	17%	32.8%	13.4%	12.8%	12.6%	14%	6.22% (active)	–	18.8%	50%	29.3%	57.4%	19.2%	61.9%	–	–
COc1cc(O)c2c(c1)/C=C/C[C@H](O)[C@H](O)C(=O)/C=C\C[C@H](C)OC2=O	44.2%	7.02% (active)	13.1%	34.7%	6.98% (active)	13.6%	8.51% (active)	5.34% (active)	-6.77% (active)	-4.42% (active)	19.9%	8.3% (active)	18.9%	75.4%	–	-26.4% (active)	8.99% (active)	–
Cc1cccc(NC(c2cc3cccc4ccc5cccc2c5c43)c2nnnn2C(C)(C)C)c1C (stereo not drawn)	75.2%	93%	66.9%	138%	90.4%	66.3%	95%	76%	86.3%	–	92.8%	87%	85.2%	77.4%	73.6%	88%	89.4%	–
O=C1Nc2cc(OC(F)(F)F)ccc2Oc2ccc(-c3ccnc(N4CC[C@H](O)C4)c3)cc21	45.9%	7.37% (active)	24%	75.6%	25.1%	23.9%	12.6%	11.3%	-6.83% (active)	17%	-14.4% (active)	25.5%	48.5%	–	16.8%	24.5%	9.76% (active)	–
Cc1cc(=O)n2nc(-c3cn(C)c4ccc(Cl)cc34)sc2n1	89.5%	91.6%	87.1%	138%	89.8%	79%	88.3%	86.6%	93%	94.5%	96.8%	93.8%	93.7%	–	83.7%	83.9%	93.2%	–
O=C1Nc2cc(OC(F)(F)F)ccc2Oc2ccc(-c3ccnc(N4CCNCC4)c3)cc21	41.2%	-26.9% (active)	1.72% (active)	27.8%	2.57% (active)	-36.1% (active)	-6.19% (active)	-0.166% (active)	-44% (active)	–	20.9%	14.7%	48%	20.5%	–	2.5% (active)	5.35% (active)	–
Cc1ccc(NC(=O)N[C@@H](Cc2cc(F)cc(F)c2)C(=O)NC2C(=O)N3CCC[C@H]3C(=O)N3CCCC[C@H]3C(=O)N[C@@H](C)C(=O)N3C[C@H](C)C[C@H]3C(=O)O[C@H]2C)c(F)c1 (stereo partly drawn)	29.5%	23.5%	30.2%	53.9%	32.1%	22.2%	34.2%	40.3%	30.6%	11.6%	21.6%	36.3%	23.9%	23.9%	47.5%	28.9%	20.1%	–
O=C1Nc2ccc(Cl)cc2/C1=C/c1ccc(OCc2ccc(F)cc2)cc1	90.9%	93.9%	86.4%	99%	103%	74.6%	-53.8% (active)	93.4%	101%	–	98.5%	94%	97.5%	101%	100%	101%	80.5%	–
Cc1ccc(NC(=O)c2cc(/C=C/C(=O)NO)cc(C(F)(F)F)c2)cc1Nc1nccc(-c2cccnc2)n1	28%	2.25% (active)	–	15.2%	18.5%	6.2% (active)	5.21% (active)	5.15% (active)	4.9% (active)	-13% (active)	-12.2% (active)	17.4%	23%	-38.3% (active)	2.46% (active)	-14.5% (active)	87.8%	-46.9% (active)
CC1CCc2c(sc3nc(SCC(=O)N/N=C/c4ccc(Cl)cc4)n(-c4ccccc4)c(=O)c23)C1 (stereo not drawn)	103%	95.6%	94.2%	114%	81.1%	75.1%	109%	110%	96%	101%	96.7%	99.4%	99.4%	97.9%	100%	82.2%	97.2%	–
CCc1ccc(NC(=O)N[C@@H](Cc2cc(F)cc(F)c2)C(=O)N[C@@H]2C(=O)N3CCC[C@H]3C(=O)N3CCO[C@H](C)[C@H]3C(=O)N[C@@H](CO)C(=O)N3C[C@H](C)C[C@H]3C(=O)O[C@H]2C)c(F)c1	28.4%	22.5%	36.4%	55.9%	34.7%	20.3%	35%	43.3%	32%	17%	22.9%	35.9%	22.9%	–	39.5%	35.8%	70%	–
Cc1ccc(Cc2cnc(NC(=O)/C(C#N)=C/c3ccc(-c4ccc(Cl)cc4)o3)s2)cc1	92.7%	97.4%	–	120%	97.4%	83.8%	98.4%	103%	85.9%	94.3%	97.9%	100%	94.6%	90.9%	86.8%	102%	92.8%	–

Source: PubChem BioAssay (NCI)
